Measurements reported in PubChem BioAssay (Tox21).
Inconclusive results are not listed. Activity calls are given as the source filed them. Unless noted, calls come from the whole dose curve; as a rule, active = well fitted curve in the direction sought with a large enough effect in the repeat runs; inconclusive = weak or mixed curves; inactive = no such curve, though single readings can be large; an effect the other way counts as inactive or inconclusive.

Experiments:
[1] = qHTS assay to identify small molecule that activate the aryl hydrocarbon receptor (AhR) signaling pathway - cell viability counter screen (AID 743086);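 note: HepG2 liver cells carrying the AhR DRE luciferase reporter; series mostly up to about 70 µM; nearly all actives have a fitted effect of over 45% in size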
In short: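 HepG2-AhR-luc (HG2L7.5c1) cells, 4000/well, were preincubated 5 h at 37C, exposed to compound in qHTS format for 24 hr at 37C, then given CellTiter-Fluor for 30 min; viability was read as fluorescence in the reporter wells.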

[2] = molecular target: Peroxisome proliferator-activated receptor gamma (Homo sapiens) (UniProt P37231); test: qHTS assay to identify small molecule agonists of the peroxisome proliferator-activated receptor gamma (PPARg) signaling pathway (AID 743094; active = well fitted activation curve with a large enough effect in the signal ratio in the repeat runs, not every such curve was filed as active; the % refers to the signal ratio)
In short: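 GeneBLAzer PPARg UAS-bla HEK293H cells were plated, rested 5 h, then exposed to compounds for 17 h at 37C. Beta-lactamase activity was read by LiveBLAzer B/G FRET substrate fluorescence after 1 h at room temperature.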

[3] = molecular target: Peroxisome proliferator-activated receptor gamma (Homo sapiens) (UniProt P37231); test: qHTS assay to identify small molecule antagonists of the peroxisome proliferator-activated receptor gamma (PPARg) signaling pathway (AID 743191; calls by dose curve; note: series mostly up to about 63 µM; nearly all actives have a fitted effect of over 30% in size)
In short: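 GeneBLAzer PPARg UAS-bla HEK293H cells carrying a UAS-driven beta-lactamase reporter were plated at 3000 cells/well, preincubated 5 h at 37C, then given compound for 17 h at 37C; LiveBLAzer B/G FRET substrate was read after 1 h at room temperature.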

[4] = qHTS assay to identify small molecule antagonists of the peroxisome proliferator-activated receptor gamma (PPARg) signaling pathway - cell viability counter screen (AID 743194); conditions: Potency: co-treated with 50 nM rosiglitazone; note: nearly all actives have a fitted effect of over 55% in size
In short: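 PPARg-UAS-bla HEK293H cells were plated, rested 5 h at 37 C, then treated with compounds plus rosiglitazone (50 nM final) for 17 h at 37 C; viability was then read by CellTiter-Glo luminescence after 30 min at room temperature.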

[5] = qHTS assay for small molecule agonists of the antioxidant response element (ARE) signaling pathway (AID 743202; active = well fitted activation curve with a large enough effect in the signal ratio in the repeat runs, not every such curve was filed as active; the % refers to the signal ratio; note: potency is the fitted concentration of half-maximal effect)
In short: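 Read-out: LiveBLAzer B/G FRET substrate fluorescence after 2 h at room temperature, following 16 h compound treatment at 37 C of HepG2 cells carrying an ARE-driven beta-lactamase reporter.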

[6] = qHTS assay for small molecule agonists of the antioxidant response element (ARE) signaling pathway - cell viability counter screen (AID 743203; calls by dose curve; note: nearly all actives have a fitted effect of over 55% in size)
In short: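 ARE-bla HepG2 cells were plated, rested 5 h at 37C/5% CO2, then exposed to compounds in DMSO for 16 h. Viability was read as CellTiter-Glo luminescence after 30 min at room temperature, in the same wells as the ARE screen.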

[7] = qHTS assay for small molecule activators of the heat shock response signaling pathway - cell viability counter screen (AID 743209); note: nearly all actives have a fitted effect of over 50% in size
In short: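 HSE-bla HeLa cells plated overnight, then exposed to Tox21 compounds (23 nL in DMSO) for 5 h at 37 C. After the bla reporter read, CellTiter-Glo was added in the same wells and luminescence read after 30 min at room temperature.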

[8] = qHTS assay for small molecule activators of the heat shock response signaling pathway (AID 743210; active = well fitted activation curve with a large enough effect in the signal ratio in the repeat runs, with a control signal flat, not every such curve was filed as active; the % refers to the signal ratio; note: series mostly up to about 63 µM)
In short: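 HSE-bla HeLa cells (beta-lactamase reporter under heat shock response elements) were exposed to compounds for 5 h at 37 C, then loaded with LiveBLAzer B/G FRET substrate for 2.5 h at room temperature before fluorescence reading.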

[9] = qHTS assay to identify small molecule agonists of the peroxisome proliferator-activated receptor delta (PPARd) signaling pathway - cell viability counter screen (AID 743211); note: nearly all actives have a fitted effect of over 55% in size
In short: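 Viability of GeneBLAzer PPARd UAS-bla HEK293H cells was assessed after 17 h compound incubation at 37C, using CellTiter-Glo reagent added after the reporter read and luminescence recorded 30 min later.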

[10] = molecular target: Peroxisome proliferator-activated receptor delta (Homo sapiens) (UniProt Q03181); test: qHTS assay to identify small molecule agonists of the peroxisome proliferator-activated receptor delta (PPARd) signaling pathway (AID 743212; calls by dose curve)
In short: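 GeneBLAzer PPARd UAS-bla HEK293H cells (beta-lactamase reporter under UAS control), plated and rested 5 h at 37 C, then exposed to compounds in DMSO at 37 C; LiveBLAzer B/G FRET substrate added, 2 h room temperature, fluorescence read.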

[11] = qHTS assay to identify small molecule antagonists of the peroxisome proliferator-activated receptor delta (PPARd) signaling pathway - cell viability counter screen (AID 743213); note: nearly all actives have a fitted effect of over 50% in size
In short: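 Cytotoxicity counter screen: CellTiter-Glo luminescence read 30 min after addition, in the same wells as the reporter assay. There, PPARd UAS-bla HEK293H cells (3000/well) were treated 17 h at 37 C with compound and 300 nM L165041.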

[12] = molecular target: Peroxisome proliferator-activated receptor delta (Homo sapiens) (UniProt Q03181); test: qHTS assay to identify small molecule antagonists of the peroxisome proliferator-activated receptor delta (PPARd) signaling pathway (AID 743215; active = well fitted inhibition curve with a large enough effect in the signal ratio in the repeat runs, not every such curve was filed as active; the % refers to the signal ratio;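 note: cells stimulated with agonist L165041 at 300 nM final during compound exposure; series mostly up to about 62 µM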)
In short: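 PPARd-bla HEK293H cells (UAS-bla reporter) preincubated 5 h, then given compound plus 300 nM final L165041 agonist for 17 h at 37 C. Beta-lactamase activity read by LiveBLAzer B/G FRET substrate fluorescence after 2 h at room temperature.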

[13] = molecular target: Bile acid receptor (Homo sapiens) (UniProt Q96RI1); test: qHTS assay to identify small molecule antagonists of the farnesoid-X-receptor (FXR) signaling pathway (AID 743217; active = well fitted inhibition curve with a large enough effect in the signal ratio in the repeat runs, not every such curve was filed as active; the % refers to the signal ratio)
In short: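 FXR-UAS-bla HEK 293T cells (beta-lactamase reporter) given compound plus chenodeoxycholic acid (50 uM final), 16 h at 37C. LiveBLAzer B/G FRET substrate added for 2 h at room temperature; fluorescence read.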

[14] = qHTS assay to identify small molecule agonists of the farnesoid-X-receptor (FXR) signaling pathway - cell viability counter screen (AID 743218); note: nearly all actives have a fitted effect of over 45% in size
In short: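 FXR-UAS-bla HEK 293T cells exposed to compounds for 16 h at 37C. Cytotoxicity read in the same wells by CellTiter-Glo luminescence after 30 min at room temperature, following the beta-lactamase FRET read.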

[15] = qHTS assay to identify small molecule antagonists of the farnesoid-X-receptor (FXR) signaling pathway - cell viability counter screen (AID 743221; active = well fitted cell-killing curve with a large enough effect in the repeat runs, not every such curve was filed as active; note: nearly all actives have a fitted effect of over 50% in size)
In short: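 Quantitative HTS of the Tox21 10K library run in parallel with the beta-lactamase reporter read. HEK 293T cells carrying a UAS-driven bla reporter got compound and 50 uM CDCA (final) for 16 h; ATP-based luminescence followed.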

[16] = molecular target: Vitamin D3 receptor (Homo sapiens) (UniProt P11473); test: qHTS assay to identify small molecule agonists of the vitamin D receptor (VDR) signaling pathway (AID 743222; calls by dose curve)
In short: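 VDR-bla cells plated 4 h at 37 C, then exposed to compounds for 16 h at 37 C. Beta-lactamase reporter activity measured by fluorescence after 2 h room-temperature loading with LiveBLAzer B/G FRET substrate.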

[17] = qHTS assay to identify small molecule agonists of the vitamin D receptor (VDR) signaling pathway - cell viability counter screen (AID 743224); note: series mostly up to about 63 µM; nearly all actives have a fitted effect of over 50% in size
In short: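 VDR-bla cells, 4 h after plating, exposed to compounds for 16 h at 37C; viability then read in the same wells as CellTiter-Glo luminescence after 30 min at room temperature, following the bla FRET read.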

[18] = molecular target: Aryl hydrocarbon receptor (Homo sapiens) (UniProt P35869); test: qHTS assay to identify small molecule that activate the aryl hydrocarbon receptor (AhR) signaling pathway (AID 743085);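 note: HG2L7.5c1 human HepG2 liver cells with stably integrated DRE-driven firefly reporter; series mostly up to about 70 µM; nearly all actives have a fitted effect of over 15% in size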
In short: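 Steps: seed HepG2-AhR-luc cells; allow 5 h at 37C; pin-transfer test compound or vehicle; incubate 24 h at 37C; add viability dye (30 min, 37C) and read fluorescence; add luciferase substrate (30 min, RT) and read luminescence.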

[19] = molecular target: Bile acid receptor (Homo sapiens) (UniProt Q96RI1); test: qHTS assay to identify small molecule agonists of the farnesoid-X-receptor (FXR) signaling pathway (AID 743220; active = well fitted activation curve with a large enough effect in the signal ratio in the repeat runs, not every such curve was filed as active; the % refers to the signal ratio)
In short: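 Beta-lactamase reporter under UAS control in GeneBLAzer FXR HEK 293T cells (5000/well) measured with LiveBLAzer FRET substrate after 2 h at room temperature. Compound exposure lasted 16 h at 37C.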

[20] = molecular target: Vitamin D3 receptor (Homo sapiens) (UniProt P11473); test: qHTS assay to identify small molecule antagonists of the vitamin D receptor (VDR) signaling pathway (AID 743223; active = well fitted inhibition curve with a large enough effect in the signal ratio in the repeat runs, not every such curve was filed as active; the % refers to the signal ratio)
In short: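 Fluorescence from LiveBLAzer B/G FRET substrate, read after 2 h at room temperature, reflects beta-lactamase reporter activity in VDR-bla cells treated 16 h at 37C with compounds and agonist 1alpha,25-dihydroxyvitamin D3 (3 nM final).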

Measured: Potency

Sequence of Peroxisome proliferator-activated receptor gamma (Homo sapiens) (P37231 whole entry, looked up): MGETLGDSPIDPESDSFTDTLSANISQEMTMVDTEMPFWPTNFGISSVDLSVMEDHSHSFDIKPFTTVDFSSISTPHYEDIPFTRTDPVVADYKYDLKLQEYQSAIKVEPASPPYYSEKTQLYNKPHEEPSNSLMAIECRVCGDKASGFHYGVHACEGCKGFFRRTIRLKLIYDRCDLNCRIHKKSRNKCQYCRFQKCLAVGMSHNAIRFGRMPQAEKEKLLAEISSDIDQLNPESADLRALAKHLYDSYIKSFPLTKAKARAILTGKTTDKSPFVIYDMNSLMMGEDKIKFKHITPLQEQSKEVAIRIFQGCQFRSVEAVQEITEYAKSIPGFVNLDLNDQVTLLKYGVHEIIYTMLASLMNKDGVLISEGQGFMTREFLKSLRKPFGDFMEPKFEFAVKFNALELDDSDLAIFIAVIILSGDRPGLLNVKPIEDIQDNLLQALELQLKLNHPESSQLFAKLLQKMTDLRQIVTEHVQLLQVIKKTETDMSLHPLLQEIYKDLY
Sequence of Peroxisome proliferator-activated receptor delta (Homo sapiens) (Q03181 whole entry, looked up): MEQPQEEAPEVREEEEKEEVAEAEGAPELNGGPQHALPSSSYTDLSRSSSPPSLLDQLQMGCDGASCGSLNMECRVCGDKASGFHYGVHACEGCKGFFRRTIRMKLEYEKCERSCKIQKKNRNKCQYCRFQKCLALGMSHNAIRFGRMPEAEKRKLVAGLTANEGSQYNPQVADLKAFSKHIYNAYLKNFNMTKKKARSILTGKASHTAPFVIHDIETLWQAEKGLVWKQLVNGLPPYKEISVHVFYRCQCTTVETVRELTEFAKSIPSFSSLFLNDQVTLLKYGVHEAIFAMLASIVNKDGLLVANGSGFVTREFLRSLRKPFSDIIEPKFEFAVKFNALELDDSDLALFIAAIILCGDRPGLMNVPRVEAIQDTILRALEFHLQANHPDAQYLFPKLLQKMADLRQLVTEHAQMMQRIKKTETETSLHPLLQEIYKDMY
Sequence of Aryl hydrocarbon receptor (Homo sapiens) (P35869 whole entry, looked up): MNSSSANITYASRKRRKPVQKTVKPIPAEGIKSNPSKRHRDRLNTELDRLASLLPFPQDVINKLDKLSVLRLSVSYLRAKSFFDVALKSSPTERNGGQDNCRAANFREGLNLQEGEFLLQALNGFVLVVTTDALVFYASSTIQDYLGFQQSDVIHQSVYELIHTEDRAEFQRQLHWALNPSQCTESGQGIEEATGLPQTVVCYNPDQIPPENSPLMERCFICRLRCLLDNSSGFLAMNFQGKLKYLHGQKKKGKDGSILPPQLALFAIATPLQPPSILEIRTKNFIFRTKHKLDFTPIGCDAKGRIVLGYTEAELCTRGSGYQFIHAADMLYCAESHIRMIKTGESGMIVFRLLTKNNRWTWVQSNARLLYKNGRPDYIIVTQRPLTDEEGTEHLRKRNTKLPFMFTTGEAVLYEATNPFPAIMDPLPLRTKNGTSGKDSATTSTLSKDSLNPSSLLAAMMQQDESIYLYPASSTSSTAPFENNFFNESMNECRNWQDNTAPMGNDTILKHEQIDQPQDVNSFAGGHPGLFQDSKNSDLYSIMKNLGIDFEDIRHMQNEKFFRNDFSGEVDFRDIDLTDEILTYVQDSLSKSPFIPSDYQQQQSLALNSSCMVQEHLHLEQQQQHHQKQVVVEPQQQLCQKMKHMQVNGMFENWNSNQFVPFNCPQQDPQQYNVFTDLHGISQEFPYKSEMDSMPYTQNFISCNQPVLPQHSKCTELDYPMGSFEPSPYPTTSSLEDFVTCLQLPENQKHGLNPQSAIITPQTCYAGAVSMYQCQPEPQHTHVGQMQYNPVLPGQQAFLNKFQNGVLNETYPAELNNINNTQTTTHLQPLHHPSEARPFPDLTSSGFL
Sequence of Vitamin D3 receptor (Homo sapiens) (P11473 whole entry, looked up): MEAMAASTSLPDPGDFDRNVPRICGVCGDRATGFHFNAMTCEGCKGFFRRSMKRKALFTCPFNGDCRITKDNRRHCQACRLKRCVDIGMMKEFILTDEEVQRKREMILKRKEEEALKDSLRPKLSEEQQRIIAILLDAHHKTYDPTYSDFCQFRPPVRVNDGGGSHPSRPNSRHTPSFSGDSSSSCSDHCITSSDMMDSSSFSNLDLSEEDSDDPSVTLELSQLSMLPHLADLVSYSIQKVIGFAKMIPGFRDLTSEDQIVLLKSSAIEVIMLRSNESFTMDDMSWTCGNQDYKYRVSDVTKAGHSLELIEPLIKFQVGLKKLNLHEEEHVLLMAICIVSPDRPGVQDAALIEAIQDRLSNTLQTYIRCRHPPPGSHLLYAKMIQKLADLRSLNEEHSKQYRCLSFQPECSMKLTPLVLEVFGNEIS
Sequence of Bile acid receptor (Homo sapiens) (Q96RI1 whole entry, looked up): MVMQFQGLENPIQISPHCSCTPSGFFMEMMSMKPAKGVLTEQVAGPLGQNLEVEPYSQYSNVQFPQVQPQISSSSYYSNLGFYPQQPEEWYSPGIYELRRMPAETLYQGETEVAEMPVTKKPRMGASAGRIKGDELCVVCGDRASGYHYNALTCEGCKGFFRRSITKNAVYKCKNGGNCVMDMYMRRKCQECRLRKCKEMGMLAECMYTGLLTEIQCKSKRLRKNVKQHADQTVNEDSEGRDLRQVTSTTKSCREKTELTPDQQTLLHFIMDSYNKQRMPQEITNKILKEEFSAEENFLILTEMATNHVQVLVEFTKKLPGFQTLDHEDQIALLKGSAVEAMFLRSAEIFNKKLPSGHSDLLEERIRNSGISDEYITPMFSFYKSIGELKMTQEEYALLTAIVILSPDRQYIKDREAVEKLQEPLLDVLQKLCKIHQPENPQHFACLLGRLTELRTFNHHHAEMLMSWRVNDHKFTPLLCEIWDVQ

CCOC(=O)c1ncn2c1CN(C)C(=O)c1c(I)cccc1-2
not listed: [18] | [19] | [20]
inactive: all other assays above

CC1N=C(N)OC1c1ccccc1 (stereo not given)
not listed: [1] | [3] | [5] | [7] | [8] | [13] | [16]
inactive: all other assays above

COP(=O)(O)OC
not listed: [1] | [5] | [12] | [16] | [17] | [19] | [20]
inactive: all other assays above

O=C(O)C(Cl)Br (stereo not given)
active: [5] 4.91 µM
not listed: [1] | [3] | [7] | [15] | [19] | [20]
inactive: all other assays above

O=C(O)C(Br)(Br)Br
active: [5] 5.44 µM
not listed: [12] | [13] | [18] | [19]
inactive: all other assays above

CC(C)[N+](C)(CCC(C(N)=O)(c1ccccc1)c1ccccc1)C(C)C
inactive: [18] | [2] | [4] | [6] | [7] | [8] | [9] | [11] | [15]

[O-][Br+2]([O-])O
not listed: [1] | [5] | [12] | [13] | [19]
inactive: all other assays above

N#CN
not listed: [12] | [13] | [15] | [18] | [19]
inactive: all other assays above

CCN[C@H](C)Cc1cccc(C(F)(F)F)c1
not listed: [1] | [5] | [12] | [16] | [19] | [20]
inactive: all other assays above

N[C@@H]1C[C@H]1c1ccccc1
not listed: [12] | [16] | [17] | [18] | [19] | [20]
inactive: all other assays above
